The list is not random: actives were taken first. Their share in the collection is about 13%.
HCV inh: inhibitors of hepatitis C virus infection; hit rate 3.4% among 340,000; Potency, µM (doses to about 41.8 µM), without a hit: top-dose activity change, negative = inhibition, hits mostly inhibitors; Huh7.5.1 HCVcc-Cre infection, luciferase reporter, 44 h; AID 651820; active = well fitted inhibition curve with a large enough effect; inconclusive = small, poorly fitted or top-dose-only effect, or another doubt; inactive = no such curve, though single readings can be large or run the other way; also: potency is read from the fitted curve at half-maximal effect; % is scaled to controls: 0 for no effect and ±100 for the full control effect
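Infectious HCV cell culture screen: compound-treated cells (1,000/well, pre-plated 4 h) are infected with HCVcc-Cre at roughly 0.5 moi and grown 44 h. Infection is quantified by luciferase signal after 15 min substrate incubation at room temperature.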
LASV entry inh: inhibitors of Lassa virus binding or cell entry. Lassa virus pseudotype entry inhibition, cell reporter. Potency, µM (titrated, usually from 37.9 µM), without a hit: at the highest dose activity change, negative = inhibition, hits mostly inhibitors. hit rate 1.2% among 300,000. AID 540256; calls by dose curve; tested in HEK293 cells; also: potency is read from the fitted curve at half-maximal effect; % is scaled to controls: 0 for no effect and ±100 for the full control effect; nearly all actives have a fitted effect of over 50% in size
FMDV antiviral: foot and mouth disease virus antiviral activity. FMDV antiviral cell-based qHTS. Potency, µM (series often up to 57.9 µM), for inactives: at the top dose activity change, negative = inhibition, actives largely listed as inhibitors. hit rate 1.2% among 410,000; calls by dose curve; tested in HEK293T cells; also: read-out not given here; potency is read from the fitted curve at half-maximal effect; % is scaled to controls: 0 for no effect and ±100 for the full control effect; nearly all actives have a fitted effect of over 45% in size
Marburg entry inh: blocks Marburg virus binding to or entry into cells; Marburg virus pseudotyped entry inhibition, cell reporter; Potency, µM (highest dose often 37.8 µM), inactives show at the highest dose activity change, negative = inhibition, usual class: inhibitors; hit rate 1.8% among 300,000; calls by dose curve; tested in HEK293 cells; also: potency is read from the fitted curve at half-maximal effect; % is scaled to controls: 0 for no effect and ±100 for the full control effect
Shiga inhibitor: Shiga toxin inhibition. Vero cells, Shiga toxin protein synthesis inhibition reporter. inhibition, % at 38.7 µM. hit rate 9.2% among 290,000. AID 2315; in the data active = inhibition mostly above about 28%, no sharp cut-off; inactive = mostly below about 43%; also: 0% is about no effect
CHX counter: counter-screen hit for Shiga toxin inhibitors, cycloheximide | cell reporter, cycloheximide protein synthesis inhibition counterscreen | max response, % | hit rate 12% among 300,000; in the data active = max response mostly above about 13%, no sharp cut-off; inactive = mostly below about 14%; also: read at 38.3 µM for the half of the compounds with a filed dose; 0% is about no effect
* marks the source's active call; other numbers are inactive results; ? = inconclusive; nt = not tested or not shown; + = active, no number; [ ] = dose if it differs, or a comment.

SMILES | HCV inh | LASV entry inh | FMDV antiviral | Marburg entry inh | Shiga inhibitor | CHX counter
CC(C)Nc1nnc(SCC(=O)Nc2sccc2C#N)s1 | -5.2% | nt | 14.6% | nt | nt | nt
COc1ccc(C2C(C(N)=O)=C(C)Nc3nc(-c4cccc(Cl)c4)nn32)cc1OC (stereo not given) | 0.6% | 12.5% | 6.7% | -10.5% | -29.7 | -6.4
CCOC(=O)C1=C(c2ccccc2)c2ccc(OC)cc2N(S(=O)(=O)C(F)(F)F)C1C(=O)OCC (stereo not given) | 2µM* | nt | ? | nt | 22.0 | 1.1
COc1ccc(-c2cc(=O)c3ccccc3[nH]2)cc1 | 4.5%[8.37 µM] | 6.2% | 21.6% | -7.7% | 7.2 | 18.0
COc1cc2c(cc1NC(=O)COC(=O)CNC(=O)c1ccccc1)oc1ccccc12 | 10µM* | 23.6% | 56.3% | -10.4%[46.1 µM] | 48.8* | 31.5*
O=S(=O)(c1ccccc1)N1CCN(c2ncnc3scc(-c4ccccc4)c23)CC1 | ? | ? | -12.3% | ? | -6.3 | 1.8
COc1cc(OC)cc(C(=O)Oc2c(CN3CCOCC3)cc(Cl)c3cccnc23)c1 | -27.4% | ? | 10.3% | -15.7%[46.1 µM] | 35.5 | 8.0*
Nc1cc(Cl)c2nonc2c1[N+](=O)[O-] | 4.47µM* | ? | 8.91µM* | ? | 21.8 | -3.3
CC(C)c1onc(C(=O)NCCc2ccccc2)c1[N+](=O)[O-] | 2.7% | 17.8%[46.1 µM] | 24.9% | ? | 81.7* | 52.9*
CCCS(=O)(=O)c1c(S(=O)(=O)CCC)c2c(N)cccn2c1C(=O)c1ccc(OC)cc1 | 25.1µM* | ? | 11.8% | ? | -4.5 | 0.6
O=C(CCCOc1ccccc1)N1CCCc2ccccc21 | -5.6% | 6.0% | nt | 6.6% | 132.3* | 49.1*
COc1cc(O)c2c(=O)c(-c3ccc(O[C@@H]4O[C@H](CO)[C@@H](O)[C@H](O)[C@H]4O)cc3)coc2c1 | -13.3% | ? | 30.7% | 10µM* | 111.3* | 39.1*
COc1ccc2[nH]c(-c3ccc(F)cc3F)cc(=O)c2c1 | nt | nt | nt | nt | + | 26.5*
COc1cccc(-c2nc3ccccc3s2)c1 | -18.6% | ? | -55.0% | ? | 74.1* | 37.7*
Cc1c(NC(=O)CSc2nnc3sc4ccccc4n23)c(=O)n(-c2ccccc2)n1C | 4.7% | ? | nt | 7.7% | -12.1 | 1.3
O=C1c2ccccc2C(=O)c2[nH]c(=O)[nH]c21 | 6.31µM* | 10µM* | -4.6% | ? | 3.9 | -1.8
C/C(Cn1nnc([N+](=O)[O-])n1)=N\NC(=O)c1ccccc1Cl | 0.2% | -29.9% | -2.8% | ? | 27.3 | 22.3*
O=C(CSc1cn(CC(=O)N2CCCCC2)c2ccccc12)Nc1ccc(C(F)(F)F)cc1 | nt | 17.4%[46.1 µM] | -5.9% | nt | nt | nt
CC(C)NC(=O)c1ccccc1NC(=O)C1COc2ccccc2O1 (stereo not given) | ? | -12.0% | ? | -12.0%[46.1 µM] | 14.4 | -4.7
COc1ccc(C(=O)OCCN2CCOCC2)cc1 | -1.2% | 14.5% | 16.3% | 21.8% | 43.9* | 25.2*
COc1ccc(C(=O)N2CCCC(c3cc(C(=O)Nc4ccccc4)no3)C2)cc1 (stereo not given) | nt | nt | 17.8% | nt | nt | nt
c1ccc2oc(SCc3cn4ccsc4n3)nc2c1 | -9.5% | ? | -13.2% | -2.5% | 119.2* | 50.4*
Cc1cccc(C(=O)NNC(=O)c2ccco2)c1O | 1.0% | 2.3%[46.1 µM] | 17.7% | 1.5%[46.1 µM] | nt | nt
Cc1nn(Cc2ccccc2)c(C)c1C(=O)NC1CCCc2ccccc21 (stereo not given) | -0.8% | 0.6% | -23.2% | -8.0% | -18.7 | 0.5
CC(C)c1nc2scc(-c3ccc(Cl)cc3)c2c(=O)n1N | ? | nt | -21.2% | nt | 73.4* | 37.6*
SMILES | HCV inh | LASV entry inh | FMDV antiviral | Marburg entry inh | Shiga inhibitor | CHX counter
COc1ccc(/C=C2\C(=O)N(c3c(Cl)cc(Cl)cc3Cl)N=C2NC(=O)c2cccc([N+](=O)[O-])c2)cc1 | -22.6% | 23.0% | 11.2µM* | -0.5% | -14.7 | -0.9
CCc1ccc(C(=O)Nc2ccc(C)c(NS(C)(=O)=O)c2)cc1 | ? | nt | -9.8% | nt | 39.2 | 7.6*
Cn1c(/C=C(\C#N)C(N)=S)ccc1-c1ccc(Br)cc1 | -22.0% | nt | -15.1% | nt | 26.9 | 14.6*
COc1cc(/C=C2/C(=N)N3C(SC)=NSC3=NC2=O)ccc1OC(=O)c1ccco1 | 18.2% | ? | 41.0% | ? | 84.0 | 29.1*
NC(=S)N/N=C/C=C/c1ccccc1 | -11.8% | 13.7% | 15.7% | -3.3% | -3.2 | 9.8
CC1=CC(C)(C)n2c(O)c(N=N)c3c(C)ccc1c32 | -13.7% | 7.4% | -16.5% | ? | 10.4 | 6.6
COc1ccc2oc(=O)c(-c3nc(-c4ccc(C)c(C)c4)cs3)cc2c1 | nt | 3.3%[46.1 µM] | 0.0% | nt | nt | nt
O=C(Nc1nc(-c2ccc3c(c2)OCO3)cs1)C1COc2ccccc2O1 (stereo not given) | 1.7% | nt | -23.9% | nt | -21.0 | 16.4*
CCn1c(NCc2cc(Cl)ccc2O)nc2ccccc21 | 31.6µM* | nt | -23.6% | nt | 2.4 | 5.5
Cc1ccc(C)c(S(=O)(=O)N2CCN(CC(=O)Nc3sccc3C#N)CC2)c1 | -3.2% | -4.8% | -11.1% | -20.0% | -16.5 | -1.4
CC(C)C(=O)Nc1cc2c(cc1C(=O)c1ccccc1)OCCO2 | -0.8% | -10.4% | -13.6% | 17.8% | -9.9 | -2.2
Cc1cccn2c(=O)c3cc(C(=O)NCc4ccc(F)cc4)c(=N)n(CCCN4CCOCC4)c3nc12 | ? | nt | 4.47µM* | nt | nt | nt
CCCCn1c(O)c(C(CC)=Nc2ccc(OCC)cc2)c(=O)[nH]c1=O | ? | 0.326µM* | ? | -3.2% | -4.8 | -2.1
COc1ccccc1NC(=O)c1cc(-c2cc(OC)c(OC)c(OC)c2)nc2ccccc12 | ? | ? | -22.5% | 3.16µM* | 11.7 | 6.0
O=C(CSc1nnc(COc2ccc(Cl)cc2Cl)o1)Nc1ccccn1 | 14.0% | 0.3% | 2.2% | -0.5% | 60.2* | 28.4*
COc1ccc(S(=O)(=O)c2cnc(SCC(=O)Nc3cc(F)ccc3C)[nH]c2=O)cc1Cl | nt | -6.9%[46.1 µM] | -11.7% | 0.8%[46.1 µM] | nt | nt
O=C(CSc1ccc2nnc(-c3ccc(F)cc3)n2n1)NCC1CCCO1 (stereo not given) | 6.2% | -4.5% | 18.8% | ? | 1.7 | -3.0
COc1cccc(/C=N/Nc2nnc3c(n2)[nH]c2ccccc23)c1OC | 4.9% | ? | 22.9% | ? | 50.2* | 35.7*
Cc1cnc(C(=O)Nc2ccc(C(=O)N3CCCCC3)cc2)cn1 | -10.0% | 21.4% | 23.3% | 17.0%[46.1 µM] | 12.1 | 6.4
COc1ccc(-c2ccc([C@H]3[C@@H]4C=CCC[C@@]4(C)C(=O)N3Cc3ccccc3)c(F)c2)cc1OC | ? | nt | ? | nt | 35.6 | 36.6*
Cc1ccc(NC(=O)CNc2cccc(S(=O)(=O)N3CCOCC3)c2)cc1F | ? | -5.9%[46.1 µM] | ? | -29.2% | nt | nt
CC1CC(OP(O)(=S)c2ccc(N(C)C)cc2NC(=O)c2cccs2)CC(C)(C)C1 (stereo not given) | 19.0% | 15.8%[46.1 µM] | 1.3% | -0.4%[46.1 µM] | 31.9 | 31.5*

Screening results (PubChem BioAssay)
